In PubChem BioAssay (NCI):
The panel holds about 83,000 compounds, 20% with a hit somewhere; the sample as a whole holds those more often.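 Plates (96-well) were seeded with cells, treated with compound at one concentration, and incubated for 48 hours before percent growth was determined.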 Active and inactive are the calls of the source. The calls were made as follows: active = growth percent below 10; inactive = the rest.

System: HL-60(TB) leukemia
Assay: NCI-60 one-dose screen, 48 h (100 = growth as untreated, 0 = no growth, -100 = all killed)
Details: 10 µM unless noted

Structure (SMILES) | growth
N#Cc1c(Oc2ccc([N+](=O)[O-])cc2)nc2sc3cc(Cl)ccc3n2c1=N | 151% (inactive)
Cc1cccc(N2CCC(=O)NC2=S)c1 | 98.6% (inactive)
Cc1ccnc2c1ccc1c(C)ccnc12 | -5.64% (active)
C=C(c1ccc(OC)c(/C=C/C(=O)c2ccc3c(c2)OCO3)c1)c1cc(OC)c(OC)c(OC)c1 | 10.3% (inactive)
COc1ccc(Cn2c(C(N)=O)cc3c2-c2nc(N)ncc2CCC3)cc1 | 121% (inactive)
CCN(CC)c1cc(C)c(Cc2c(OC)ccc3ccccc23)cc1C | 82.2% (inactive)
O=C1NC(=Nc2ccc(Cl)cc2)S/C1=C\c1cn(-c2ccccc2)nc1-c1ccccc1 | 92% (inactive)
CCOP(=O)(O)OP(=O)(O)OCC | 94.1% (inactive)
N#Cc1cc(-c2nc3ccccc3s2)c(=O)n(NS(=O)(=O)c2ccccc2)c1N | 103% (inactive)
O=C1C=CC(=O)C2=C1CCCC2 | 28.7% (inactive)
Cc1ccc2c(-c3cc(-c4ccccc4)nc(N)c3C#N)cc(=O)oc2c1 | 117% (inactive)
C=C1C(=O)O[C@H]2[C@H]1CC/C(Cn1cc(-c3ccccc3C(F)(F)F)nn1)=C\CC[C@@]1(C)O[C@@H]21 | -13.3% (active)
COc1ccc(C2=NN(C(=O)COc3ccc(Cl)cc3)C(O)(c3cc(F)c(Cl)cc3Cl)C2)cc1OC (stereo not given) | -42.2% (active)
C/C(=C(/c1ccccc1)c1ccc(OCC(O)CN2CCOCC2)cc1)c1ccccc1 (stereo not given) | 60.7% (inactive)
C=CC(=O)N[C@H](Cc1ccc(-c2cc(Cl)cc(Cl)c2)cc1)[C@H](O)[C@@H](O)C(=O)O | 109% (inactive)
N#Cc1cccc(OCc2nc(N)nc(N)c2-c2ccc(Cl)c(Cl)c2)c1 | 29.8% (inactive)
CN1CCN(c2ccc(-c3ccc4ncc(C#N)c(Nc5ccc(F)c(Cl)c5)c4c3)cc2)CC1 | 22.3% (inactive)
COc1cc(-c2cc(-c3ccc(Nc4nc(Nc5ccccc5)nc(Nc5ccc(Cl)cc5)n4)cc3)nc(N)n2)cc(OC)c1OC | 96.8% (inactive)
O=C1/C(=C\c2cccn2Cc2ccc(Cl)cc2)c2ccccc2N1c1c(Cl)cccc1Cl | 79.7% (inactive)
CNC(=O)c1c(NC(=O)c2ccc(C(C)C)cc2)sc2c(CN(C)C)c(O)ccc12 | 85.9% (inactive)

Structure (SMILES) | growth
CC1=C(C)C(=O)OC([C@](C)(O)[C@]2(O)CC[C@@]3(O)[C@@H]4C[C@H]5O[C@]56CC=CC(=O)[C@]6(C)[C@H]4CC[C@]23COC(=O)c2ccc(C)o2)C1 (stereo not given in full) | -22.6% (active)
CN(C)CCCC1(c2ccc(F)cc2)OCc2cc(-c3ccc4cc[nH]c4c3)ccc21 (stereo not given) | 27.6% (inactive)
COC(=O)Nc1ccc2ccc3c(NC(=O)OC)ccc4ccc1c2c43 (tested in a mixture with another compound) | 33.8% (inactive)
O=C1OC(c2ccccc2)C(O)=C1c1ccccc1 (stereo not given) | 101% (inactive)
CNC(=O)c1cc(Oc2ccc3nc(Nc4ccc(Cl)c(C(F)(F)F)c4)ccc3c2)ccn1 | 62.6% (inactive)
Cc1ccccc1OC(=O)c1cccc(Cl)c1 | 60.4% (inactive)
Cc1cc2c(cc1C)[n+](Cc1ccc3ccccc3n1)cn2Cc1ccc2ccccc2n1 | -49.8% (active)
O=C(O)c1ccc(NC(=O)c2ccc(Nc3ccnc(C(F)(F)F)c3)cc2)cc1 | 97.4% (inactive)
COc1ccc2c(c1)N(CCO)C1=C(C(=O)OC1)C2c1cccc(Br)c1 (stereo not given) | -26.3% (active)
O=c1c2ccccc2n(CC(O)CN2CCCC2)c2c(Br)cccc12 (stereo not given) | 82.3% (inactive)
Cc1[nH]c(C(=O)Nc2ccccc2OC2CCNC2)c(Cl)c1Cl (stereo not given) | 90.6% (inactive)
CC1(C)O[C@H]2OC3CCC(=O)CC3(O)[C@H]2O1 (stereo not given in full) | 102% (inactive)
O=C(NC(Cc1ccccc1)C(=O)CCl)OCc1ccccc1 (stereo not given) | 39.8% (inactive)
COc1ccc(C(=O)c2sc3nc4c(cc3c2N)CCCC4)cc1OC | 11.4% (inactive)
CNc1ncc2cc(-c3cc(NC(=O)NCCC(C)(C)C)c(F)cc3C)c(C)nc2n1 | 6.32% (active)
COCC(=O)Oc1cc(-c2ccc(C)cc2C)c(OC(=O)COC)c(-c2ccc(C)cc2C)c1 | 36.9% (inactive)
CNC(=O)c1cc(Oc2ccc3nc(NC(=O)c4ccc5ncccc5c4)sc3c2)ccn1 | 87.8% (inactive)
COc1ccc2[nH]cc(C3(c4c[nH]c5ccc(OC)cc45)C(=O)Nc4ccc(Cl)cc43)c2c1 | 10.9% (inactive)
CC(C)(CCc1ccccn1)C(=O)CCCc1ccccn1 | 103% (inactive)
Cc1cccc(NC(=O)c2sc3nc4c(cc3c2N)CCCC4)c1 | 22.1% (inactive)
